# According to PubChem BioAssay (EPA / NIEHS):
# Results filed as inconclusive are left out. Activity calls are given as the source filed them. The calls were made as follows, unless noted: active = hit-call score of the fitted dose curve at least 0.9, where 1 is the maximum; inconclusive = response in the unintended direction; inactive = score below 0.9.
# How the values were obtained:
# [1] = biological target: mouse Estrogen Receptor alpha (Era), Esr1 (gene 13982) (UniProt P19785); assay: NVS_NR_mERa: NovaScreen (NVS) Nuclear Receptor Binding Assay for mouse Estrogen Receptor alpha (Era) (AID 2283378);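 also: hit means loss of bound radioligand signal relative to DMSO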
# Summary of the method: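 Measurements come from scintillation counting after filtration, taken 18 hours after chemicals were added to a cell-free mouse Era preparation with radioligand. Screening was duplicate at 25 uM, with concurrent positive and negative controls and confirmatory concentration series for actives.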
# [2] = biological target: Estrogen receptor beta (Homo sapiens) (UniProt Q92731); assay: OT_ER_ERbERb_1440: Odyssey Thera (OT) 24-hour HEK293T Protein-Complementation Assay for Estrogen Receptor-beta/-beta Homodimer (AID 2283380);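 also: fluorescence gain from ER beta LBD homodimer complementation read by laser scanning cytometry; scored as signal increase over DMSO baseline for both agonists and antagonists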
# Summary of the method: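 Fluorescence increase, nuclear for agonists or whole-cell for antagonists, relative to DMSO vehicle, quantified by laser scanning cytometer after fixation and Draq5 staining. Readout from 24 h treatment of HEK293T cells carrying complementation-paired ER beta LBD (aa 310-547).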
# [3] = biological target: Estrogen receptor (Homo sapiens) (UniProt P03372); assay: OT_ERa_GFPERaERE_0480: Odyssey Thera (OT) 8-hour HeLa Transcription Induction Assay for Estrogen Receptor (AID 2283381; active = hit-call score of the fitted dose curve at least 0.9, where 1 is the maximum; inactive = score below 0.9)
# Summary of the method: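 GFP-ERE reporter, HeLa, 8 h exposure. Readout: fluorescence microscopy, high-content image analysis. Fit direction positive vs DMSO negative control.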
# [4] = biological target: Estrogen receptor (Homo sapiens) (UniProt P03372); assay: OT_ERa_GFPERaERE_0120: Odyssey Thera (OT) 2-hour HeLa Transcription Induction Assay for Estrogen Receptor (AID 2283382)
# Summary of the method: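 Fluorescence microscopy read-out: inducible fluorescent protein reporter in HeLa cells, imaged 2 h post-dose. Signal increase over DMSO negative control fitted as single primary endpoint via high content image analysis.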
# [5] = biological target: Norway rat Vesicular Monoamine Transporter (VMAT2), neurotransmitter transporter, Slc18a2 (gene 25549) (UniProt Q01827); assay: NVS_TR_rVMAT2: NovaScreen (NVS) Transporter Assay for Norway rat Vesicular Monoamine Transporter (VMAT2), neurotransmitter transporter (AID 2283376);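 also: actives lower the bound radioligand signal below the DMSO level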
# Procedure: NVS_TR_rVMAT2 is a biochemical, single-readout assay that uses extracted gene-proteins from Rat forebrain in a tissue-based cell-free assay. Measurements were taken 1 hour after chemical dosing in a 96-well plate.NVS_TR_rVMAT2 is one of one assay component(s) measured or calculated from the NVS_TR_rVMAT2 assay. It is designed to make measurements of radioligand binding, a form of binding reporter, as detected with scintillation counting signals by Filter-based radiodetection technology.Data from the assay component NVS_TR_rVMAT2 was analyzed into 1 assay endpoint. This assay endpoint, NVS_TR_rVMAT2, was analyzed in the positive analysis fitting direction relative to DMSO as the negative control and baseline of activity. Using a type of binding reporter, loss-of-signal activity can be used to understand changes in the binding as they relate to the gene Slc18a2. Furthermore, this assay endpoint can be referred to as a primary readout, because the performed assay has only produced 1 assay endpoint. To generalize the intended target to other relatable targets, this assay endpoint is annotated to the transporter intended target family, where the subfamily is vesicular transporter.
# Binding assays used specific radioligands (tritiated, iodinated) with non-radioactive competitive displacement ligands in agonist or antagonist protocols (as indicated) and various reference compounds and inhibitors to titrate specific binding to receptors and transporters. Most enzyme assays (CYPs, kinases, phosphatases, proteases, HDACs) used recombinant protein and specific substrates (fluorescence mostly, some colorimetric and radioactive) and inhibitors, followed by a biochemical separation of substrate and product. All assays for the biochemical HTS were initially run in duplicate at a single concentration (10 uM for CYP450 assays and 25 uM for all others). […] Each assay was run with positive and negative controls, and concurrent controls on every plate. The follow-up (secondary) screen tested active chemical-pairs in concentration series, as well as a few additional assays not tested in the primary screen, some selected negative inactives, and several cases re-run in the concentration series for confirmatory purposes.
# [6] = biological target: human Norepinephrine Transporter (NET), SLC6A2 (gene 6530) (UniProt P23975); assay: NVS_TR_hNET: NovaScreen (NVS) Transporter Assay for human Norepinephrine Transporter (NET) (AID 2283377);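 also: cell-free membrane protein extracted from CHO cells expressing human NET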;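 as to AC50: displacement of radioligand from human NET seen as loss of scintillation signal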
# Summary of the method: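 Single-concentration duplicate screen at 25 uM, then concentration-response for actives; displacement of specific radioligand from human NET in CHO membrane extracts, filter-based scintillation detection at 1 h relative to DMSO.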
# [7] = biological target: Agonist Androgen Response Element (ARE), AR (gene 367) (UniProt P10275); assay: OT_AR_ARELUC_AG_1440: Odyssey Thera (OT) 24-hour CHO-K1 Luciferase Assay for Agonist Androgen Response Element (ARE) (AID 2283379)
# Summary of the method: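 Readout: luciferase bioluminescence from CHO-K1 ARE-luc cells, measured 24 h post-dosing; agonism = increased mean luminescence vs DMSO controls, fitted in positive direction.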
# [8] = biological target: human Dopamine Transporter (DAT), SLC6A3 (gene 6531) (UniProt Q01959); assay: NVS_TR_hDAT: NovaScreen (NVS) Transporter Assay for human Dopamine Transporter (DAT) (AID 2283374);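 also: activity means loss of bound radioligand signal relative to DMSO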
# Summary of the method: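 Duplicate single-point screening at 25 uM preceded concentration-series follow-up of actives. Binding was measured by competitive displacement of a radioligand from DAT protein, filter-counted by scintillation 1 h after dosing. Decrease relative to DMSO taken as activity.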
# [9] = system: rat Norepinephrine Transporter (NET), gene 83511; assay: NVS_TR_rNET: NovaScreen (NVS) Transporter Assay for rat Norepinephrine Transporter (NET) (AID 2283373)
# Summary of the method: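 Competitive radioligand displacement at the rat NET using forebrain membrane preparations, 1 h incubation, filter-based scintillation readout. Primary testing in duplicate at a single 25 uM concentration; confirmed actives retested across concentrations.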
# [10] = biological target: rat Serotonin Transporter (SERT), Slc6a4 (gene 25553) (UniProt P31652); assay: NVS_TR_rSERT: NovaScreen (NVS) Transporter Assay for rat Serotonin Transporter (SERT) (AID 2283375)
# Summary of the method: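 Using rat forebrain membrane SERT, test chemicals compete with a radioligand for 1 hour, and bound counts are taken by filter-based scintillation. Screening starts at 25 uM in duplicate, followed by concentration series for actives.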
# Chain of Norway rat Vesicular Monoamine Transporter (VMAT2), neurotransmitter transporter, Slc18a2 (gene 25549) (Q01827 whole entry, looked up): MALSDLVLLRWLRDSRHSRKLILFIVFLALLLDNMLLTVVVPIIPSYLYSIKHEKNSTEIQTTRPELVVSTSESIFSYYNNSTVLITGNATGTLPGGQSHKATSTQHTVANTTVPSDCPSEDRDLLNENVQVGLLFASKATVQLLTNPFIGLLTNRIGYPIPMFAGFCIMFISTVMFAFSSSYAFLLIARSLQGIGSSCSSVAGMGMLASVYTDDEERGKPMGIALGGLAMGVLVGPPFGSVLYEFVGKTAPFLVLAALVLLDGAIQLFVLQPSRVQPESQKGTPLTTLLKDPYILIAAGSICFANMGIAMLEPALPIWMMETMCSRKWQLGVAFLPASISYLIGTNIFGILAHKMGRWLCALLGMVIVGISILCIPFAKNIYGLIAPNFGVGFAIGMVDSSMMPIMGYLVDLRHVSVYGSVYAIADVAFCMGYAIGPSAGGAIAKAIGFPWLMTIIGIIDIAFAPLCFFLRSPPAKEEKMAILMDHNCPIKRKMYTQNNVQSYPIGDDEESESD
# Chain of Estrogen receptor beta (Homo sapiens) (Q92731 whole entry, looked up, the tested form may be a part): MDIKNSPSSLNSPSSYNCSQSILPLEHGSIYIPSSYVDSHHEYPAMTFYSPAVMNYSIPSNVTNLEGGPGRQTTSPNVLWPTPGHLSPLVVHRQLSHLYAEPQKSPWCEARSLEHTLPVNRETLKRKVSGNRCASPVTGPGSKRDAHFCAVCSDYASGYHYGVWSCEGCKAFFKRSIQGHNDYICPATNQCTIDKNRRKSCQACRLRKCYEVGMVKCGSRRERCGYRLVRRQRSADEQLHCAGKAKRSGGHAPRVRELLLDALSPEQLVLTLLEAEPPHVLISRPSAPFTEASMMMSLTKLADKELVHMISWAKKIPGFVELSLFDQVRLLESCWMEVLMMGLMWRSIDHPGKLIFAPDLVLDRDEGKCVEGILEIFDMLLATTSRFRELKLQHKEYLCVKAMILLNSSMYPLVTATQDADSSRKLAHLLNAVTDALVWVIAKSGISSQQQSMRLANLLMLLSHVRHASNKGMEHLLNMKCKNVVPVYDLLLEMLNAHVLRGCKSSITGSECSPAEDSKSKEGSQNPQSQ
# Chain of human Dopamine Transporter (DAT), SLC6A3 (gene 6531) (Q01959 whole entry, looked up): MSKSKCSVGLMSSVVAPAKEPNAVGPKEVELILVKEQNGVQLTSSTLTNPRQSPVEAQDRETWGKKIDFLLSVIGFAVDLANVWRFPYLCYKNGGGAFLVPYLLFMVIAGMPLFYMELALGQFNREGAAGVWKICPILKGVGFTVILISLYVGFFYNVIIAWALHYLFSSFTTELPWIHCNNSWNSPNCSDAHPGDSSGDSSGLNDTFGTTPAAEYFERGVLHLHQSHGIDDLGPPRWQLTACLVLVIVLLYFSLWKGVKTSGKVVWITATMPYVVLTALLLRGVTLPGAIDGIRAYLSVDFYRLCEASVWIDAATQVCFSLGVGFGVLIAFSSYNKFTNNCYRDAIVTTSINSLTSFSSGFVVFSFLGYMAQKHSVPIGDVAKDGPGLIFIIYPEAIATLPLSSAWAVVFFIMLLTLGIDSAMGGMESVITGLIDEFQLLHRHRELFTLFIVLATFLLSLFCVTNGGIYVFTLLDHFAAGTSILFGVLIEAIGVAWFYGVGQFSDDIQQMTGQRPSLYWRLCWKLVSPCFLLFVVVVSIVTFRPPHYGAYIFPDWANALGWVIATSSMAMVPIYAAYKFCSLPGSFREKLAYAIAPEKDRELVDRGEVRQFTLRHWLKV
# Chain of Estrogen receptor (Homo sapiens) (P03372 whole entry, looked up): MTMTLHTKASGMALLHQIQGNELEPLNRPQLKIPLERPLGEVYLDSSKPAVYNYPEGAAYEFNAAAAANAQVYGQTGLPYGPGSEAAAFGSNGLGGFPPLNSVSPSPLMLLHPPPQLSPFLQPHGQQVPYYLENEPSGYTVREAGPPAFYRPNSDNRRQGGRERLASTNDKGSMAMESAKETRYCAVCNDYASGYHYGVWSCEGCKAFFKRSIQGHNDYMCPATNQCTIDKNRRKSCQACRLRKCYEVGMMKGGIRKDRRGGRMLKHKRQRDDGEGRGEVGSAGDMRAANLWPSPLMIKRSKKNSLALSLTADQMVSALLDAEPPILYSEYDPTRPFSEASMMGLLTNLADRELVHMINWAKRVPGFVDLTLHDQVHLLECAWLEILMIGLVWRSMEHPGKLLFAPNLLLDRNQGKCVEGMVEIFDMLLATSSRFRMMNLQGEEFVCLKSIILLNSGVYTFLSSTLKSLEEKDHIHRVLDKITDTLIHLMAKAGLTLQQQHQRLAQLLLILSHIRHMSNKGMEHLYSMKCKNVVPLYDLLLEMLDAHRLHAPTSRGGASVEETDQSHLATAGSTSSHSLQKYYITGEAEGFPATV
# Chain of mouse Estrogen Receptor alpha (Era), Esr1 (gene 13982) (P19785 whole entry, looked up): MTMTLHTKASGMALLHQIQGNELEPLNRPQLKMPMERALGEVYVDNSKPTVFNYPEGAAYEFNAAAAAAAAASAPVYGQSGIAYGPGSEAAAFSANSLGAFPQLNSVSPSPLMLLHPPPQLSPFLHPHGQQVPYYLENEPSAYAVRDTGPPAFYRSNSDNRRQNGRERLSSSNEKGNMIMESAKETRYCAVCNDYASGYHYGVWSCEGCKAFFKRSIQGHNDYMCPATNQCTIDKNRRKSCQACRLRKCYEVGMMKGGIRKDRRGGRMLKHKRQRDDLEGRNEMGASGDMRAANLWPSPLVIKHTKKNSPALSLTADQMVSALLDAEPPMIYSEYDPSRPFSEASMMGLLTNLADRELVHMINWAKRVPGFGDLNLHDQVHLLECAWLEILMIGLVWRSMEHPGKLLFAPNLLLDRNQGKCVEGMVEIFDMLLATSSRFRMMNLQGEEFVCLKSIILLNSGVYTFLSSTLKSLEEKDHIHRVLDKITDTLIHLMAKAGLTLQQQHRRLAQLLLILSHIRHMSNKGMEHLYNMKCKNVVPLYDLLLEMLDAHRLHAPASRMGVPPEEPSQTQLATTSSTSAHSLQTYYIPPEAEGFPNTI
# Chain of human Norepinephrine Transporter (NET), SLC6A2 (gene 6530) (P23975 whole entry, looked up): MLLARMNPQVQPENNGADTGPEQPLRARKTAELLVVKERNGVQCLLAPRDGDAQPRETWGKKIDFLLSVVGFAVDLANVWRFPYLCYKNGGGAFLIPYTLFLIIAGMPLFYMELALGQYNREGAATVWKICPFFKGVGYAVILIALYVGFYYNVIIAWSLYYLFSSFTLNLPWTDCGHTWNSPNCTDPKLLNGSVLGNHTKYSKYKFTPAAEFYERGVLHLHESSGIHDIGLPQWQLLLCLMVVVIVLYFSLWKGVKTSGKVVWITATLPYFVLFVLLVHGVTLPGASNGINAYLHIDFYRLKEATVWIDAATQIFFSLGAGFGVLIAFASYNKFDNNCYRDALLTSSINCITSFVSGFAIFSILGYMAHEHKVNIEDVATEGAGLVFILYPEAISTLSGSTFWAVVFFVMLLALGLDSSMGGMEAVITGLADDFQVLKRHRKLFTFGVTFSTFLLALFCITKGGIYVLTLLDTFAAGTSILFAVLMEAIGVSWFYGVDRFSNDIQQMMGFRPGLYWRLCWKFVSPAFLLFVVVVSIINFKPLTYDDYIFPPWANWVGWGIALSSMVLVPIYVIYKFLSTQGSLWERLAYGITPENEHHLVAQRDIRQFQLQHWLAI
# Chain of Agonist Androgen Response Element (ARE), AR (gene 367) (P10275 whole entry, looked up): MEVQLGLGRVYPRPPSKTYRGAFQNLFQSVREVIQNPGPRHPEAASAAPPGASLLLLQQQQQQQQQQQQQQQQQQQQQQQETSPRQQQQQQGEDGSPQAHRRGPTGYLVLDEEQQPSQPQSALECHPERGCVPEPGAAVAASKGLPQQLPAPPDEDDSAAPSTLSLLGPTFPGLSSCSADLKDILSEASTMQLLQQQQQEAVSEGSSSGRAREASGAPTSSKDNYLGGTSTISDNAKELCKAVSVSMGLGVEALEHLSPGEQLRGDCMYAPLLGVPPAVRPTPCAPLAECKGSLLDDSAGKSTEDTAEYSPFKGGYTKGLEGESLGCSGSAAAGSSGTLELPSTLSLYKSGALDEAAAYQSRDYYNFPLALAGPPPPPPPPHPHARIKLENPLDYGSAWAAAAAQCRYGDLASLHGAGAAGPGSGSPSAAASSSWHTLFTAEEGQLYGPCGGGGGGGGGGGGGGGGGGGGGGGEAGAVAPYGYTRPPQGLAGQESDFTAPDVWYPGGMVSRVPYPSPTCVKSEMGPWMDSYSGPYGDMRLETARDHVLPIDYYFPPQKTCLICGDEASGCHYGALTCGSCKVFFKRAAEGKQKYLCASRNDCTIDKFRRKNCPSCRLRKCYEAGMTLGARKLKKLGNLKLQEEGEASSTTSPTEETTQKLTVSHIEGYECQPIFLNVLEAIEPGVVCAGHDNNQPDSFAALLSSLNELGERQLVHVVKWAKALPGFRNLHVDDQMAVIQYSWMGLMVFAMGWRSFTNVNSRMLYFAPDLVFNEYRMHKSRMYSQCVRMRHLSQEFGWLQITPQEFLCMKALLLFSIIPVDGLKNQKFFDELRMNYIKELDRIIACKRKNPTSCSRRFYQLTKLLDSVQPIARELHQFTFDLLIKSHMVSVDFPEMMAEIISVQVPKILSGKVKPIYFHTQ
# Chain of rat Serotonin Transporter (SERT), Slc6a4 (gene 25553) (P31652 whole entry, looked up): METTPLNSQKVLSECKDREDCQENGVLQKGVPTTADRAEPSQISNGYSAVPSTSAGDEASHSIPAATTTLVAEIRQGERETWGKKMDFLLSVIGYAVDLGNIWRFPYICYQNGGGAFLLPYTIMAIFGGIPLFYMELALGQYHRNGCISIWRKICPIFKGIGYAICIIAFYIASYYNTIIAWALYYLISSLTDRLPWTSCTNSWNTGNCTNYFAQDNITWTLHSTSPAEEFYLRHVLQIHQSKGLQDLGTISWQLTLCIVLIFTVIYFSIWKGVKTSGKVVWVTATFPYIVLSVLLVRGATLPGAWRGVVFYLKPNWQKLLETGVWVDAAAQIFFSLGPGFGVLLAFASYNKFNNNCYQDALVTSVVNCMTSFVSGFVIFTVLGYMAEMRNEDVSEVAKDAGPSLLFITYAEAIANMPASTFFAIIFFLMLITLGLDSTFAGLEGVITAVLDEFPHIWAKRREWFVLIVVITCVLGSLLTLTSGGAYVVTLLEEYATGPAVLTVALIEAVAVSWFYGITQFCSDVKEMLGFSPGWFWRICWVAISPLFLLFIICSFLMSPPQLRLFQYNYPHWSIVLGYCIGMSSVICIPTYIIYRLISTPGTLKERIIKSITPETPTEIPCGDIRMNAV
smiles,measurement,setting,value
CCOP(=S)(Oc1ccc([N+](=O)[O-])cc1)c1ccccc1 (stereo not drawn),outcome,[1],inactive
same,outcome,[2],inactive
same,AC50,[3],12.7 µM (active)
same,AC50,[4],18.4 µM (active)
CC1(C)CN=C(NN=C(/C=C/c2ccc(C(F)(F)F)cc2)/C=C/c2ccc(C(F)(F)F)cc2)NC1,AC50,[5],0.109 µM (active)
same,AC50,[6],1.6 µM (active)
same,outcome,[7],inactive
same,outcome,[2],inactive
same,outcome,[3],inactive
same,outcome,[4],inactive
O=S(=O)(c1ccc(O)cc1)c1ccc(O)cc1,outcome,[1],inactive
same,AC50,[2],39.5 µM (active)
same,AC50,[3],12.6 µM (active)
same,AC50,[4],51.9 µM (active)
O=P(OCC(Br)CBr)(OCC(Br)CBr)OCC(Br)CBr (stereo not drawn),outcome,[5],inactive
same,outcome,[7],inactive
same,outcome,[2],inactive
same,outcome,[3],inactive
same,outcome,[4],inactive
OCC1CO1 (stereo not drawn),outcome,[5],inactive
same,outcome,[3],inactive
same,outcome,[4],inactive
O=P(Oc1ccccc1)(Oc1ccccc1)Oc1ccccc1,AC50,[8],11.3 µM (active)
same,AC50,[3],12.4 µM (active)
same,AC50,[4],7.54 µM (active)
CC(C)Nc1ccc(Nc2ccccc2)cc1,AC50,[8],1.69 µM (active)
same,AC50,[6],2.93 µM (active)
Nc1ccc2ccccc2c1,AC50,[9],14.9 µM (active)
same,AC50,[8],12.9 µM (active)
same,AC50,[6],5.64 µM (active)
same,outcome,[2],inactive
same,outcome,[3],inactive
same,outcome,[4],inactive
Oc1ccccc1Br,outcome,[6],inactive
Oc1ccc(I)cc1,AC50,[10],2.5 µM (active)
same,outcome,[5],inactive
same,AC50,[6],19.8 µM (active)
N#C/C=C/c1ccccc1,outcome,[5],inactive
Clc1ccc(Oc2ccccc2)cc1,outcome,[8],inactive
CC(=O)c1ccc(-c2ccccc2)cc1,AC50,[8],10.9 µM (active)
CC(C)(C)c1ccc(O)cc1,outcome,[9],inactive
CCC(C)(C)c1ccc(O)cc1,outcome,[9],inactive
same,AC50,[8],10 µM (active)
same,AC50,[6],16.1 µM (active)
same,AC50,[1],25 µM (active)
same,AC50,[2],4.88 µM (active)
same,AC50,[3],1.32 µM (active)
same,AC50,[4],0.619 µM (active)
